Hit rate of the full screen: of about 16,000 compounds, about 4,000 (25%) were called active. Another 26% or so got no clear call; they are omitted. A selection follows. Unmarked numbers belong to inactive results. Calls follow the shape of the dose curve; as a rule, active = well fitted curve in the direction sought with a large enough effect; inconclusive = small, poorly fitted or top-dose-only effect, or effect the other way; inactive = no such curve, though single readings can be large or run the other way.
The compounds below were run against Cytochrome P450 2C9 (Homo sapiens) (UniProt P11712) (assay: Cytochrome panel assay with activity outcomes). Conditions: recombinant CYP, pro-luciferin dealkylation, luminescence, p450-cyp2c9; series mostly up to 57.1 µM.
% is scaled to controls: 0 for no effect and ±100 for the full control effect.

Cytochrome P450 2C9 (Homo sapiens), sequence (P11712 whole entry, looked up): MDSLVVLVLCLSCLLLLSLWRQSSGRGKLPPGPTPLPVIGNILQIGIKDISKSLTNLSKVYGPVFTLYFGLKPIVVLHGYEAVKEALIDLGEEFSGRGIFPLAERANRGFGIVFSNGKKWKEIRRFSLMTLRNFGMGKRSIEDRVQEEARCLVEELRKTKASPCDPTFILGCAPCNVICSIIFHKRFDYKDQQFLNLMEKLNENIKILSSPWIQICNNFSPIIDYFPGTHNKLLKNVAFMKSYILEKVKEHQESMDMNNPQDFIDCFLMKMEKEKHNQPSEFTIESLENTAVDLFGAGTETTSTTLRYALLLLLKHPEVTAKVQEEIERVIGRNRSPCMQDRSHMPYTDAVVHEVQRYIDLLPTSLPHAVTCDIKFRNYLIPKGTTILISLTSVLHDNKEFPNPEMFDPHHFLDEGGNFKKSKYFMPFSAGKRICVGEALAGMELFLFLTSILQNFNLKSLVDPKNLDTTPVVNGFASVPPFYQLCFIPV

Compound	activity, negative = inhibition	AC50
Cn1cccc1C(=O)N1CCC2(CCN(Cc3ccccc3)CC2)CC1	–	inactive
CCOC(=O)c1[nH]c2cc(OC)c(OC)cc2c1NC(=O)c1nonc1C	–	0.708 µM (active)
CS(=O)(=O)N1CCC2(CCN(C(=O)Nc3cccc(F)c3)CC2)CC1	–	inactive
O=C(O)[C@H](CCc1ccccn1)c1ccccc1	-5.61% [at 11.4 µM]	–
CCCCC1(C)Nc2ccccc2-c2nc3ccccc3n21 (centres undefined)	–	12.6 µM (active)
Cc1cc2[nH]c(=O)c3ccccc3n2n1	–	inactive
O=C(O)C1=CCNCC1	–	inactive
CCC/C=C(\CCC)C(NS(C)(=O)=O)c1ccccc1 (centres undefined)	–	inactive
CCOC(=O)c1oc2ccccc2c1NC(=O)c1cc(OC)cc(OC)c1	–	14.1 µM (active)
O=c1c2ccccc2c(-c2ccccc2)nn1-c1ccc(Cl)c(Cl)c1	–	11.2 µM (active)
Cc1ccc(Nc2nc(-c3sc(NC(=O)c4ccc([N+](=O)[O-])cc4)nc3C)cs2)cc1	–	inactive
CC(C)=C1C(=O)C(c2ccccc2)=C2CN3C(=O)N(CCc4ccccc4)C(=O)[C@]3(Cc3ccccc3)[C@H]21	–	10 µM (active)
COc1ccc(-n2c(=O)c(-c3ccccc3)nc3cncnc32)cc1	–	inactive
Cc1c(C(=O)NCCC2=CCCCC2)cccc1[N+](=O)[O-]	–	inactive
Cc1cccn2c(=O)c3cc(C(=O)N4COCC4(C)C)n(C)c3nc12	–	inactive
Cc1oc(-c2ccccc2F)nc1CS(=O)(=O)CC(=O)NCCCN(C)C1CCCCC1	–	inactive
O=C(Nc1cccc(F)c1)N1CC2(CCN(C(=O)c3csnn3)CC2)C1	–	inactive
COc1ccc(COc2ccsc2C(=O)Nc2ccc(Cl)c(Cl)c2)cc1	–	2.82 µM (active)
C(=N\n1cnnc1)/c1cccn1-c1ccccc1	–	5.01 µM (active)
COCCNc1nc(-c2ccccc2C(F)(F)F)nc2ccccc12	-9.26% [at 2.29 µM]	–
Cc1cn(CC[C@H](N)C(=O)O)c(=O)[nH]c1=O	23.1% [at 11.4 µM]	–
COCC(=O)N(C)c1nnc(-c2ccc([N+](=O)[O-])cc2)s1	–	inactive
O=c1c(-c2cccc(F)c2)nc2cncnc2n1Cc1ccccc1Cl	–	7.94 µM (active)
CC(=O)OC[C@H]1O[C@@H](O/N=C(\C)CCN2CCCc3nc(C)c(C)cc32)[C@H](OC(C)=O)[C@@H](OC(C)=O)[C@H]1OC(C)=O	18.1% [at 11.4 µM]	–
Cn1cc[nH]c1=S	–	inactive

Compound	activity, negative = inhibition	AC50
O=C(CN1CCN(C2CCCCC2)CC1)NCCC1=CCCCC1	–	inactive
CC(C)Oc1cccc(-n2c(CCc3c[nH]c4ccc(Br)cc34)nc3ccccc3c2=O)c1	–	inactive
O[C@H](CNc1ccccn1)c1ccccc1	-4.96% [at 11.4 µM]	–
CCOC(=O)c1c(C)[nH]c(C)c1C(=O)COC(=O)c1ccc(S(=O)(=O)N(CC)CC)cc1	–	0.355 µM (active)
CN1C(=O)C[C@H](c2ccccc2)C1=O	-24.7% [at 25.6 µM]	–
CS(=O)(=O)N1CCC2(CC1)CN(C(=O)Nc1ccccc1)C2	–	inactive
COc1ccc(N(CC(=O)Nc2cccc(C)c2)S(=O)(=O)c2c(C)n[nH]c2C)cc1	–	1.41 µM (active)
N[C@H](C(=O)O)c1cc(O)cc(O)c1	–	inactive
CC[C@H]1C2=C3C(CC[C@H]4C(OCc5ccc(F)cc5C(F)(F)F)OC[C@](C)([C@@H]34)N(C(=O)OC(C)(C)C)C2)C(COC)C1COC (some centres undefined)	–	inactive
CCCCOc1ccc(C(=O)NCc2ccco2)cc1	–	10 µM (active)
O=C(Cc1ccccc1I)Nc1ccccc1	–	25.1 µM (active)
O=C(NCCO[N+](=O)[O-])c1cccnc1	–	2 µM (active)
NC(=O)Nc1n[nH]c(-c2ccccc2)n1	-4.69% [at 11.4 µM]	–
O=C(Nc1cccc2ncccc12)c1cccc(F)c1	–	inactive
NC([N-]/N=C/c1ccccn1)=[S]=[Fe].O=S(=O)(O)O	-29.5% [at 11.4 µM]	–
COc1ccccc1NC(=O)CN1CCN(CC(=O)Nc2ccc(OCc3ccccc3)cc2)CC1	–	2.24 µM (active)
O=S1(=O)CCN(c2ccccc2CC(c2c[nH]c3ccccc23)c2c[nH]c3ccccc23)CC1	–	3.16 µM (active)
CC(=O)NC1=NC(=O)C(C)S1 (centres undefined)	–	inactive
CCOC(=O)c1c(C)[nH]c2ccc3c(c12)CN1CCc2cc(OC)ccc2[C@@H]1O3	–	inactive
Cc1ccc(NC(=O)c2sc3ccccc3c2Cl)nc1	–	inactive
NS(=O)(=O)c1cc(C(=O)O)cc(N2CCCC2)c1Oc1ccccc1	–	inactive
COc1nc(C)nc(Cl)c1NC1=NCCN1	–	inactive
CCOC(=O)c1cc(NC(=O)c2ccc(C)cc2)c(=O)oc1-c1ccccc1	–	inactive
NC(=O)c1cc[n+](CC2=C(C(=O)[O-])N3C(=O)[C@@H](NC(=O)Cc4cccs4)[C@@H]3SC2)cc1	–	inactive
CC(C)(CO)[C@H](O)C(=O)NCCCO	–	inactive

Compound	activity, negative = inhibition	AC50
c1ccc2cc(Sc3ncnc4c3oc3ccccc34)ccc2c1	–	10 µM (active)
CCOC(=O)N1CCN(C(=O)c2cc(-c3ccc(F)cc3)[nH]c2C)CC1	–	inactive
O=C(Nc1cccc(F)c1)N1CC[C@@]2(CCCNC2)C1	–	inactive
COc1ccc(C(=O)Nc2ccc3c(c2)nc(CN2CCN(C(C)=O)CC2)n3C)cc1	–	inactive
NC(=O)[C@@H]1CCCN1Cc1ccc2c(c1)OCO2	-2.9% [at 11.4 µM]	–
C[C@](N)(Cc1ccc(O)c(O)c1)C(=O)O	–	inactive
CN1CC[C@@]2(CCCN(C(=O)c3cccc(F)c3)C2)C1	–	inactive
CC1CCN(C(=O)Nc2ccc3nsnc3c2)CC1	–	15.8 µM (active)
CS(=O)(=O)N1CCC2(CCN(c3ccncc3)CC2)CC1	–	inactive
Cc1ccnc(N)c1	–	inactive
O=C(O)c1cc(=O)c2c(Cl)cc(Cl)cc2[nH]1	–	inactive
Cc1ccc(C2C(C(=O)c3sc(C)nc3C)=C(O)C(=O)N2CCN2CCOCC2)o1 (centres undefined)	–	inactive
COc1ccccc1CN1CCCC2(CCN(C(=O)c3ccco3)CC2)C1	–	inactive
COC(=O)c1cc(Br)c(=O)n(CCc2ccc(O)cc2)c1	–	12.6 µM (active)
Cc1ncc([N+](=O)[O-])n1CC(=O)NCc1ccccc1	–	inactive
N[C@@H](CO)C(=O)O	–	inactive
CCOC(=O)c1ccc(OC(=O)CCCCCN=C(N)N)cc1	–	inactive
COC(=O)c1ccc(NC(=O)c2ccccc2NS(=O)(=O)c2ccccc2)cc1	–	0.2 µM (active)
COC(=O)c1cc2n(n1)CCN(Cc1ccccc1F)C2=O	–	10 µM (active)
CS(=O)(=O)N1CCN(c2ccccc2NC(=O)c2ccc(Br)o2)CC1	–	20 µM (active)
Cc1cnc(CNc2nc(-c3cccnc3)nc3ccccc23)cn1	16.9% [at 2.29 µM]	–
Cn1c(=O)cc(OCCCC(=O)Nc2cccnc2)c2ccccc21	–	inactive
Cc1ccc(CS(=O)(=O)CCC(=O)NCc2ccccn2)cc1	–	inactive
CSc1ccc(NC(=O)Nc2cc(C)ccn2)cc1	-15.6% [at 11.4 µM]	–
COc1cccc(-c2cc(C(=O)N/N=C/c3ccc(OC)c(COC(C)=O)c3)c3ccccc3n2)c1	–	0.398 µM (active)

Compound	activity, negative = inhibition	AC50
O=c1c(-c2cccs2)nc2cnc(Nc3ccccc3)nc2n1C[C@H]1CCCO1	–	inactive
NCCCNCCCCNCCCN	–	inactive
Nc1ccc(S(=O)(=O)Nc2ncccn2)cc1	-7.42% [at 25.6 µM]	–
Oc1ccc(Cc2cc(Cl)cc(Cl)c2O)cc1Cl	–	0.2 µM (active)
O=C(CSc1nc2ccccc2c2ccccc12)c1ccccc1	-1.33% [at 11.4 µM]	–
CCOC(=O)c1ccccc1NC(=O)CSc1cccc[n+]1[O-]	–	inactive
CCn1c(SCc2ccc(C(=O)Nc3nccs3)cc2)nnc1-c1ccc(NC(C)=O)cc1	–	1.78 µM (active)
COC(=O)[C@@]1(Cc2ccc(F)cc2)[C@H]2c3cc(C(=O)N4CCCC4)n(CCc4ccc(OC)c(Br)c4)c3C[C@H]2CN1C(=O)c1ccccc1	–	3.16 µM (active)
CO[C@@H]1COC(=O)C/C=C\[C@@H](C)[C@H](OC)COC(=O)[C@@H](C)COC(=O)C/C=C\[C@H]1C	11.9% [at 11.4 µM]	–
O=C(CSc1nc2ccccc2c(=O)n1CCCO)NCc1ccccc1	–	12.6 µM (active)
O=C(N/N=C/c1ccc(Cl)cc1Cl)c1cccc(F)c1	–	15.8 µM (active)
O=C(c1cnccn1)N1CCC2(CC1)CN(c1ccccc1)C2	–	inactive
CC(=O)c1cccc(NS(=O)(=O)c2ccc(N/C=C\C(=O)c3ccc(F)cc3)cc2)c1	–	2.82 µM (active)
Cn1c(=O)n(CCC(=O)O)c2ccccc21	–	inactive
COC(=O)N1CCC2(CCCN(Cc3ccccc3)C2)CC1	–	inactive
O=c1cc(N2CCOCC2)oc2c(-c3ccccc3)cccc12	–	inactive
COCCNc1nc(-c2ccccc2C)nc2ccccc12	-5.55% [at 2.29 µM]	–
CN1CCC(=C2c3ccccc3CC(=O)c3sccc32)CC1	–	inactive
O=C(c1ccncc1)N1CCC2(CC1)CN(c1ccccc1)C2	–	2.51 µM (active)
CC[C@]1(O)C[C@@H]2CN(CCc3c([nH]c4ccccc34)[C@](C(=O)OC)(c3cc4c(cc3OC)N(C=O)[C@H]3[C@@](O)(C(=O)OC)[C@H](C(=O)OC)[C@@]5(CC)C=CCN6CC[C@]43[C@H]65)C2)C1	–	inactive
CCN1C(=O)[C@H]2[C@H]3[C@H](O)[C@H](O)C/C(=N/OCC(C)C)[C@H]3CC[C@@H]2C1=O	-3.02% [at 11.4 µM]	–
Cc1cc(C)c(C)c(S(=O)(=O)ON2C(=O)c3ccccc3C2=O)c1C	–	inactive
NCCCC(=O)O	–	inactive
CO/N=C(\C)CCN1CCCCc2nc(C)c(C)cc21	8.57% [at 11.4 µM]	–

From PubChem BioAssay AID1851 (National Center for Advancing Translational Sciences (NCATS), 2009)
